Assay outcomes as filed in PubChem.
HPGD block: qHTS Assay for Inhibitors of HPGD (15-Hydroxyprostaglandin Dehydrogenase); purified HPGD, NADH fluorescence kinetic, PGE2 substrate; Potency, µM, for the others: at the top dose activity change, negative = inhibition, usual class: inhibitors; 15-hydroxyprostaglandin dehydrogenase [NAD(+)] (Homo sapiens), P15428; 4.3% of 150,000 active; also: potency is read from the fitted curve at half-maximal effect
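20 nM HPGD preincubated 15 min at room temperature with compound in 50 mM Tris-HCl pH 8, 0.01% Tween 20. Started with 1 mM NAD+ and 30 uM prostaglandin E2; NADH fluorescence (360/450 nm) read 5 times over 30-s intervals, last minus first.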
IMPase Li cell: qHTS Assay for Identifying the Cell-Membrane Permeable IMPase Inhibitors: Potentiation with Lithium | CHO-M1 cells, IP1 TR-FRET (IP-One), carbachol + lithium | Potency, µM (series often up to 59.4 µM), inactives show top-dose activity, negative = IMPase inhibition, usual class: inhibitors | 0.35% of 210,000 active | AID 1457, 2008; active = well fitted curve in the direction sought with a large enough effect; inconclusive = small, poorly fitted or top-dose-only effect, or another doubt; inactive = no such curve, though single readings can be large; an effect the other way counts as inactive or inconclusive;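 also: IP1 builds up when IMPase is blocked and the TR-FRET signal falls; potency is read from the fitted curve at half-maximal effect; plate controls were basal vehicle for no effect and high inhibitor control for full effect; nearly all actives have a fitted effect of over 50% in size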
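CHO cells stably expressing M1 receptor (2000/well) were cultured 16–30 h, then exposed to compounds with a small lithium addition for 30 min at 37C. IP1 was measured by TR-FRET competition; AC50 from Hill fits.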
12-hLO inh: qHTS Assay for Inhibitors of 12-hLO (12-human lipoxygenase). 0.12% of 150,000 active. Polyunsaturated fatty acid lipoxygenase ALOX12 (Homo sapiens), P18054. purified 12-hLO, xylenol orange hydroperoxide absorbance. Potency, µM (series often up to 57.1 µM), for inactives: at the top dose activity change, negative = inhibition, usual class: inhibitors; active = well fitted curve in the direction sought with a large enough effect; inconclusive = small, poorly fitted or top-dose-only effect, or another doubt; inactive = no such curve, though single readings can be large; an effect the other way counts as inactive or inconclusive; also: potency is read from the fitted curve at half-maximal effect; nearly all actives have a fitted effect of over 55% in size
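150 nM 12hLO, 25 mM Hepes pH 7.0 + 0.01% Triton X-100; cpd preinc 15 min RT; 40 uM arachidonic acid, 30 min RT; Fe-XO 30 min; A573/A405 ratio as read-out.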
ALDH1A1 inh: qHTS Assay for Inhibitors of Aldehyde Dehydrogenase 1 (ALDH1A1); Purified ALDH1A1, NADH fluorescence, propionaldehyde substrate; Aldehyde dehydrogenase 1A1 (Homo sapiens), P00352; AID 1030, 2008; 7.3% of 220,000 active; Potency, µM (series often up to 75.3 µM), for inactives: at the highest dose activity, negative = inhibition, usual class: inhibitors;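 also: potency is read from the fitted curve at half-maximal effect; plate controls were no enzyme wells and a reference inhibitor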
Target sequence (P00352 whole entry, looked up): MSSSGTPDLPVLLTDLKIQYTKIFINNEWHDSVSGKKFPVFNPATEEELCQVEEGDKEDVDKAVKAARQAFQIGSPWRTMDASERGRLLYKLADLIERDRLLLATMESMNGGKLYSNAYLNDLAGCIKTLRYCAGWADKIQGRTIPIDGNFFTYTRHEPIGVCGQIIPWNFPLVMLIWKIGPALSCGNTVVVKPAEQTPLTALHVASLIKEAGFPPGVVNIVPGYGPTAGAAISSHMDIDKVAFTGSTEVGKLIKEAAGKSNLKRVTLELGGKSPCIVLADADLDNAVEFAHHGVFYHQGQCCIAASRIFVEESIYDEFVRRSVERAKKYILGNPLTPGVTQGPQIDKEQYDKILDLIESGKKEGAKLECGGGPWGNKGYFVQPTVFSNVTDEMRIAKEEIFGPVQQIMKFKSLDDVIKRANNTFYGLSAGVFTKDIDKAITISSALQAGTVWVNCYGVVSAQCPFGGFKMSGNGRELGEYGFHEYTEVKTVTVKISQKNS
IMPase cell inh: qHTS Assay for Identifying the Cell-Membrane Permeable IMPase Inhibitors | Inositol monophosphatase 1 (Rattus norvegicus), P97697 | CHO-M1 cells, IP1 accumulation, HTRF TR-FRET ratio | inhibition (IP1 accumulation), % at 46.1 µM | 120,000 tested, under 10 active | AID 901, 2007; active = well fitted curve in the direction sought with a large enough effect in the signal ratio, not every such curve was filed as active; inconclusive = small, poorly fitted or top-dose-only effect, or a change in a side signal; inactive = no such curve, though single readings can be large or run the other way; the % refers to the signal ratio;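 also: cells stimulated with carbachol in lithium chloride buffer; plate controls were DMSO basal wells for no effect and reference inhibitor wells for full effect; higher means more IMPase inhibition seen as more IP1 and lower FRET ratio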
Target sequence (P97697 whole entry, looked up): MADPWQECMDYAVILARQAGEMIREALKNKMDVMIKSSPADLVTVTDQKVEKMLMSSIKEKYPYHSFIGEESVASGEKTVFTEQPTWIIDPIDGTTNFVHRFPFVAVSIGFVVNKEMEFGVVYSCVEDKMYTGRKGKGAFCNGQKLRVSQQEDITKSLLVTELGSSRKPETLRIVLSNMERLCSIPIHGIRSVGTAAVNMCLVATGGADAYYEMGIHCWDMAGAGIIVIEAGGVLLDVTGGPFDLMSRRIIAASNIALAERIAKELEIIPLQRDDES
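CHO-M1 cells (CHO stably expressing M1 receptor), compound up to 46 uM final, stimulated with carbachol (50 uM as added) in buffer with 50mM LiCl, pH 7.4, 30 min at 37C. Cytosolic IP1 read by TR-FRET; AC50 from Hill fits.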
PNC inhibitor: High Content Assay for Compounds that inhibit the Assembly of the Perinucleolar Compartment; PC3M PTB-GFP, PNC prevalence imaging, 16 h; hits give low values; activity change (PNC), negative = inhibition, % at 10 µM; 3.1% of 140,000 active;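 active = readout at or below -70, meaning at least 70% loss of cells showing the perinucleolar compartment, a nuclear body marking cancer cells; inconclusive = readout between -30 and a set limit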;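 also: plate controls were DMSO wells for no effect and camptothecin positive control wells for full effect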
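PC3M cells stably expressing PTB-GFP, 750–1000 cells/well, treated 16 h at 37 °C with compound (23 nl of library stock), in duplicate. After paraformaldehyde fixation and Hoechst stain, imaged at 20x; PNC prevalence scored by image analysis.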
Starred values were filed as active, the others as inactive; ? = inconclusive; · = not tested or not shown; [ ] = remark or other dose. Rows were chosen to be rich in hits. Some 11% of all compounds tested hit in one or more screens of this group. Unless noted, calls follow the shape of the dose curve; as a rule, active = well fitted inhibition curve with a large enough effect (not every such curve was filed as active); inconclusive = small, poorly fitted or top-dose-only effect, or another doubt; inactive = no such curve, though single readings can be large or run the other way. Unless noted, % is scaled to controls: 0 for no effect and ±100 for the full control effect.

SMILES | HPGD block | IMPase Li cell | 12-hLO inh | ALDH1A1 inh | IMPase cell inh | PNC inhibitor
COC(=O)[C@@]1(Cc2ccccc2)[C@H]2c3cc(C(=O)N(C)C)n(Cc4cc(C)n(C)n4)c3C[C@H]2CN1C(=O)c1ccccc1 | -12% | 1% | -1% | 0% | · | ·
COC1(c2ccccc2)NC(=S)NN=C1c1ccccc1 (stereo not drawn) | -7% | 14%[38.3 µM] | -11% | 0.89µM* | -11 | 30
O=S(=O)(Nc1ccc2c(c1)OCCO2)c1cccs1 | 14µM* | 18%[38.3 µM] | 1% | -4% | 4 | 38
COC(=O)C/C=C\[C@@H](C)[C@@H](/C=N\OCC[C@@H]1C=C[C@H](OC(C)=O)[C@H](COC(C)=O)O1)OC | · | · | · | -2%[13.5 µM] | · | ·
Cc1ccc2oc(=O)n(CCCOc3ccc(Cl)cc3)c2c1 | · | · | · | · | 10 | ·
CC#C[C@]1(O)CC[C@H]2C3CCC4=CC(=O)CCC4=C3[C@@H](c3ccc(N(C)C)cc3)C[C@@]21C (stereo partly drawn) | -8% | 19% | · | 6% | · | ·
Nc1nn(-c2ccccc2)c(N)c1N=Nc1ccccc1F | 13µM* | 4% | -1% | -6% | · | ?
COC(=O)[C@@H]1C[C@@H]2CC[C@@H](O)C[C@@H]2N1Cc1ccc(C)s1 | -8% | -11% | -2% | 2% | · | ·
CCN(CC)C(=O)Oc1ccc2c(=O)c(-c3ccc(OC)cc3)c(C)oc2c1 | -14% | -7%[38.3 µM] | -5% | 14µM* | -8 | ?
Cc1ccc(OCc2n[nH]c(=S)n2C2CCCCC2)cc1 | 14µM* | 23%[38.3 µM] | -19% | 14µM* | -4 | 40
Cc1cc(C)cc(NC(=O)Cn2nnc3ccccc3c2=O)c1 | · | -2% | · | -10% | · | ·
O=C1C=C(c2ccccc2)OC(=O)C1C(=O)c1ccccc1 (stereo not drawn) | -18% | 3% | -10% | ? | -9 | -100*
COc1cccc(NC(=O)C2CC(=O)N=C(N)S2)c1 (stereo not drawn) | -7% | 10%[38.3 µM] | -6% | 11% | 3 | 28
CC(=O)Nc1cccc(NC(C)=O)n1 | -11% | -2% | 2% | 7% | 0 | -119*
O=C(CCc1ccccc1)NNC(=O)c1cccc(F)c1 | · | 21% | · | 6% | · | ·
O=C(NCCc1ccccc1)/C(=C/c1ccco1)c1ccccc1 | -25% | 6% | -5% | 22µM* | · | 44
COc1ccc(-c2[nH]c(-c3ccc(Cl)cc3)nc2SCC(=O)NCC2CCCO2)cc1 (stereo not drawn) | · | · | · | · | 5 | ·
CCOC(=O)CCN1C(=O)[C@H]2[C@H]3[C@H](O)[C@H](O)C/C(=N/OCc4ccccc4)[C@@H]3CC[C@@H]2C1=O | · | · | · | -9%[13.5 µM] | · | ·
CCN(CC)CCN1C(=O)C(O)=C(C(=O)c2cc3ccccc3o2)C1c1cccnc1 (stereo not drawn) | -7% | 10µM* | -1% | -8% | ? | -27
CC1CC(=O)NN=C1c1ccc(N(C)C)c([N+](=O)[O-])c1 (stereo not drawn) | -7% | 2% | -4% | ? | 4 | 1
O=C(O)c1ccc2c(c1)N(Cc1ccccc1)C(=O)c1ccccc1S2=O (stereo not drawn) | -3% | 16%[38.3 µM] | -3% | 11% | 9 | -9
Cc1cc2cc(CNC(=O)CC(C)C)ccc2n1C | 2.2µM* | -12%[38.3 µM] | 1% | 1% | 2 | 35
Cc1ccc(/C=C/C(=O)N2CC(C)CC(C)C2)o1 (stereo not drawn) | ? | 11%[38.3 µM] | -9% | 10µM* | 1 | 26
Oc1cc(O)c2c(c1)O[C@H](c1ccc(O)c(O)c1)[C@@H](O)[C@@H]2c1c(O)cc(O)c2c1O[C@@H](c1ccc(O)c(O)c1)[C@H](O)C2 | 0% | 7% | -14%[11.4 µM] | 2%[13.5 µM] | · | ·
CCCCOc1ccc(C(=O)O)cc1 | -17% | 2%[38.3 µM] | 9% | 5% | -12 | 38
SMILES | HPGD block | IMPase Li cell | 12-hLO inh | ALDH1A1 inh | IMPase cell inh | PNC inhibitor
COc1ccc(-n2c(C)cc(C(=O)NC3CCCCC3)c2C)cc1 | 1.1µM* | 5%[38.3 µM] | 4% | 7.9µM* | 11 | 52
CN(C)c1ccc(C(=O)OCC(=O)NCCC2=CCCCC2)cc1 | · | 17% | · | 35µM* | · | ·
Cc1nn(-c2ccccc2)c(Cl)c1/C=N/NC(=O)C1COc2ccccc2O1 (stereo not drawn) | -15% | 9% | 2% | 2.8µM* | · | 76
COc1cccc2c1[C@@H]1CN(CCCCn3c(=O)[nH]c4c(sc5ncc(-c6ccccc6)nc54)c3=O)C[C@H]1CO2 | · | · | 9% | · | 6 | ·
CN1CCO[C@H](c2ccccc2)c2ccccc2C1 | 0% | -3% | -1%[25.6 µM] | 10%[20.9 µM] | 5[20.6 µM] | ·
O=C(/C=C/c1ccc(O)cc1)c1c(O)cc(O)cc1O | -26% | 13% | -5% | 1% | 0 | ·
Cc1ccc(CSc2nc3ccccc3cc2C=O)cc1 | 5µM* | 25%[38.3 µM] | -4% | ? | 4 | -28
CC1=C(C(=O)OCC2CCCO2)C(c2ccc(C)o2)C2=C(CC(c3ccc(N(C)C)cc3)CC2=O)N1 (stereo not drawn) | -8% | 5% | -2% | 10µM* | -9 | 13
CCc1nnc(NC(=O)C2CCCCC2)s1 | ? | -6% | -2% | 25µM* | -1 | 9
CC1=C(C(=O)Nc2ccc(Cl)cc2)C(C(C)C)n2nc(SCc3cccc(C)c3)nc2N1 (stereo not drawn) | · | · | · | · | -19 | ·
Cc1ccc(-c2csc3nnc(SCC(=O)Nc4nsc(-c5ccccc5)n4)n23)cc1 | -4% | -6%[38.3 µM] | -9% | 8.9µM* | 1 | 7
COC(=O)c1ccc(N2CCCCC2)c(NS(=O)(=O)c2ccc(C)cc2)c1 | -12% | 47%[38.3 µM] | 6% | 7.9µM* | 6 | -29
Nc1cc(C(F)(F)F)ccc1C(=O)O | ? | -4% | -3% | ? | -7 | -3
Cc1ccc(COc2ccsc2C(=O)NNC(N)=S)cc1 | · | 10% | · | 3% | · | ·
Cn1c(=O)c2c(nc(CN3CCN(C(=O)c4ccco4)CC3)n2Cc2ccc(Cl)cc2)n(C)c1=O | -6% | 9%[38.3 µM] | -4% | 14µM* | 9 | ?
CN(C)c1ccc(N=Cc2nc(-c3ccccc3)oc2OC(=O)c2cccc(Br)c2)cc1 | ? | 4% | 0% | ? | · | 22
O=C(Cn1c(=O)n(Cc2ccc3c(c2)OCO3)c(=O)c2ccc(C(=O)NC3CCCCC3)cc21)Nc1ccccc1F | · | · | · | · | 5 | ·
CCSC1=C(C#N)C(c2ccccc2OC)CC(=O)N1 (stereo not drawn) | -8% | 6% | 0% | ? | -8 | -19
COc1ccccc1-c1ccc2ncnc(N3CCNCC3)c2c1 | · | 29% | · | ? | · | ·
CCc1cc2c(nc1CC)CCN(CC/C(C)=N/O[C@@H](C)c1cn([C@@H]3COC[C@@H]3O)nn1)C2 | · | · | · | 0%[13.5 µM] | · | ·
